About 660 (0.2%) of roughly 330,000 compounds were called active.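 How the source made its calls: active means inhibition of at least 40% at 10 µM in the primary screen; inactive means the rest.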 What follows is part of a selection rich in actives, with near analogues and random picks from the rest.
System: intestinal alkaline phosphatase [Mus musculus]
Experiment: inhibitors of mouse IAP, primary screen, biochemical, luminescence, uHTS (AID 2806);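 further: plate controls were DMSO with enzyme for no effect and no enzyme wells for full effect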
Conditions: purified mouse IAP, CDP-Star luminescence, 30 min; at 10 µM; hits give high values

Structure (SMILES)	inhibition
CCOC(=O)c1c(C)[nH]c(C)c1C(=O)CSc1nc(N)cc(N)n1	2% (inactive)
C=CCNC(=S)NNC(=O)COc1c(Cl)cc(Cl)cc1Cl	2.2% (inactive)
O=C(Nc1nc(-c2ccco2)c(-c2ccco2)s1)c1ccco1	64.2% (active)
O=c1c(F)cn(C2CCCO2)c(=O)n1Cc1ccccc1Cl (stereo not drawn)	-1.3% (inactive)
COc1cccc(/C=N\NC(=O)C2=NNC(=O)C2C)c1O (stereo not drawn)	61.4% (active)
NC(=O)c1ccsc1NC(=O)c1ccco1	0.1% (inactive)
Brc1cnc(N2CCCC2)nc1N1CCCCC1	1.2% (inactive)
CCNc1c(NS(=O)(=O)c2ccc(C3CCCCC3)cc2)c(=O)oc2ccccc12	6% (inactive)
Brc1cnc2ccccc2c1N1CCCCC1	-0.5% (inactive)
Nc1ccc(-n2nncc2-c2ccco2)cc1	-3.6% (inactive)
CCCCS(=O)c1snnc1C (stereo not drawn)	-4.4% (inactive)
O=C(COc1ccccc1[N+](=O)[O-])N/N=C/c1ccc[nH]1	9.7% (inactive)
OCC(O)CN(c1ccccc1)c1ccccc1 (stereo not drawn)	0.3% (inactive)
CCN(CC)C(=O)CS(=O)CC(=O)Nc1cc(OCCOC)c(Cl)cc1Cl (stereo not drawn)	-1.1% (inactive)
CNC(=O)NCCN1CCCC1=O	-13.9% (inactive)
COc1ccccc1CCNC(=O)c1c(C)nn(CC(C)C)c1Cl	6.5% (inactive)
Cn1c2c(c(=O)n(C)c1=O)C1c3ccccc3OCC1C(C)(C)O2 (stereo not drawn)	8.7% (inactive)
Cc1ccc(S(=O)(=O)N2CCN(CC(=O)N/N=C/c3cc([N+](=O)[O-])ccc3Cl)CC2)cc1	14.9% (inactive)
O=C(COC(=O)Cn1[nH]c(=O)c2ccccc2c1=O)Nc1c(Cl)cccc1C(F)(F)F	4.1% (inactive)
O=C1N[C@@H](Cc2ccccc2)C(=O)N2[C@H]1C[C@]1(Br)c3ccccc3N(S(=O)(=O)c3ccccc3)[C@H]21	5.7% (inactive)
COc1ccc(OC)c(Nc2nc(-c3ccc(O)c(O)c3)cs2)c1	68.7% (active)
O=C(CN1CCN(C(=O)C2CCCO2)CC1)Nc1c(Cl)cccc1Cl (stereo not drawn)	3.1% (inactive)
CN(CC(=O)NNC(=O)CNC(=O)c1ccccc1Cl)S(=O)(=O)c1ccc(Cl)cc1	-5.3% (inactive)
COc1cccc2[nH]c(C(=O)NCCc3ccccc3)cc12	-19.5% (inactive)

Structure (SMILES)	inhibition
C=CCN1CC(C)/C(=N\O)CC1C (stereo not drawn)	0.1% (inactive)
COCC1CCN(C(=O)C2CCC(=O)N(CC3CCCCC3)C2)CC1 (stereo not drawn)	4.4% (inactive)
Cc1cc(NC(=O)/C=C/C(=O)N(CC(=O)NC2CCCC2)c2ccc(F)cc2)no1	5.2% (inactive)
CCc1ccc(CN(C)Cc2nc(Cc3ccccc3)no2)nc1	-1.4% (inactive)
COC(=O)CN(c1nc(C)c(Cl)c(OC)n1)S(=O)(=O)c1ccc(C)cc1	0.2% (inactive)
COc1cc(/C=N\NC(=O)C2C(=O)NCC2c2ccccc2)cc(OC)c1O (stereo not drawn)	11.4% (inactive)
CCCCn1c(N)c(N(CCOC)C(=O)c2oc3ccc(OC)cc3c2C)c(=O)[nH]c1=O	-5.8% (inactive)
Cn1cnc([N+](=O)[O-])c1Sc1n[nH]c(N)n1	7.9% (inactive)
CC(C)(C)NC(=O)NC(=O)COC(=O)Cn1c(C(F)(F)F)nc2ccccc21	3.3% (inactive)
Cc1ccc(-c2nn(-c3ccccc3)cc2/C=C2\SC(=S)N(CCCCCC(=O)O)C2=O)o1	14.7% (inactive)
CN(C(=O)CSc1nnc(N)s1)c1c(N)n(Cc2ccccc2)c(=O)[nH]c1=O	3.6% (inactive)
O=C(O)C1OC(C(=O)O)C2C1C(F)(F)C2(F)F (stereo not drawn)	-3.4% (inactive)
Cc1cccc(OCC(O)Cn2c(N3CCCCC3)nc3c2c(=O)[nH]c(=O)n3C)c1 (stereo not drawn)	-1.1% (inactive)
COc1ccc(NC(=O)CSc2nnc(C3CC3)n2C)cc1S(=O)(=O)N1CCCCC1	-4.3% (inactive)
CN(C)c1ccc(N/C=C/C(=O)C(F)(F)F)cc1	7.4% (inactive)
CCc1nnc(SCc2cccc(F)c2)nc1CC	4.4% (inactive)
CNS(=O)(=O)c1ccc(C(=O)NCC(=O)NCCc2ccc3c(c2)OCCO3)cc1	-6.6% (inactive)
Cc1ccccc1C(OCCN(C)C)C1CCCCC1 (stereo not drawn)	-6% (inactive)
CCN(c1ccccc1)S(=O)(=O)c1cc2c(cc1C)n(C)c(=O)c(=O)n2C	-8% (inactive)
OCC[C@H]1C[C@@H](O)[C@H](O)[C@@]2(OCCc3ccccc32)O1	8.9% (inactive)
CCOc1ccc2[nH]c(C(=O)N/N=C/c3cccc(OC)c3OC)cc2c1	10.1% (inactive)
Nc1c(C(=O)c2cccs2)sc2nsc(SCCN3CCCCC3)c12	16.4% (inactive)
COc1ccc(OCCCC(=O)OC(C)C(=O)Nc2ccccc2[N+](=O)[O-])cc1 (stereo not drawn)	1.5% (inactive)
COCc1cc(C)nc(Nc2cc(C)ccc2C)c1C#N	-3.2% (inactive)

Structure (SMILES)	inhibition
COc1ccc(N(Cc2ccc(N(C)C)cc2)C(=O)c2ccc(S(C)(=O)=O)cc2)cc1	3.6% (inactive)
Cc1n[nH]c(=O)c2c(NC(=O)CSc3ccccc3F)oc(C)c12	-5.6% (inactive)
O=C(NCCOc1cccnc1)c1ccc(OC2CCN(Cc3ccccn3)CC2)cc1	4.2% (inactive)
CC(NC(=O)c1ccccc1C(=O)O)c1ccc(-n2ccnc2)cc1 (stereo not drawn)	0.1% (inactive)
CN1C(=O)/C(=C/c2ccco2)SC1=Nc1cccc(C(=O)O)c1	9.6% (inactive)
O=[N+]([O-])c1cc(Cl)cc(/C=N/NC(=S)Nc2cc(S(=O)(=O)N3CCOCC3)ccc2Cl)c1O	40.5% (active)
O=C(Nc1nnc(SCc2ccccc2Cl)s1)c1cccc([N+](=O)[O-])c1	22.8% (inactive)
CCN(c1ccccc1)S(=O)(=O)c1ccc(N)cc1	-11.2% (inactive)
CC(=O)Nc1c2c(nn1-c1cccc(C)c1)CSC2	9.8% (inactive)
Cc1nn(C)c(C(=O)NNC(=S)NC2CCCCC2)c1Cl	16.2% (inactive)
CC(=O)Nc1ccc(S(=O)(=O)Nc2cc(C)cn(Cc3ccc(C)cc3)c2=O)cc1	4.9% (inactive)
O=C(COc1cccc2ccccc12)Nc1cc(S(=O)(=O)N2CCOCC2)ccc1N1CCOCC1	4% (inactive)
CC(=O)N1c2ccc(S(=O)(=O)N3CCC(C(=O)NC4CCCC(C)C4C)CC3)cc2CC1C (stereo not drawn)	-23.1% (inactive)
S=C(NCc1ccco1)NCc1ccccc1Cl	-1% (inactive)
O=c1ccc2c(-c3ccccc3S(=O)(=O)O)c3ccc(O)c(O)c3oc-2c1O	64.9% (active)
CC(C)Oc1ccc(CCc2nnc(SCC(=O)O)n2-c2ccccc2)cc1	3.2% (inactive)
O=[N+]([O-])/C(N=Nc1ccccc1)=N\Nc1ccccc1	-0.1% (inactive)
CCOC(=O)/C(N=Nc1cc(C(=O)O)cc(C(=O)O)c1)=C(\O)CCl	-0.2% (inactive)
COc1ccccc1-n1cn[nH]c1=S	1.9% (inactive)
COC(=O)c1cc(NC(=O)c2nn(C)c(=O)c3ccccc23)cc(C(=O)OC)c1	-11.6% (inactive)
CC(C)S(=O)(=O)c1csc(NC(=O)Nc2ccc(Cl)cc2)c1Cl	-190% (inactive)
c1ccc(CSc2nnc(-c3ccco3)c(-c3ccco3)n2)cc1	49% (active)
O=C(/C=C/Nc1ccc(S(=O)(=O)Nc2cnc3ccccc3n2)cc1)c1cccnc1	10% (inactive)
O=C1CCCN1C(=O)COc1ccc([N+](=O)[O-])cc1	2.6% (inactive)

Structure (SMILES)	inhibition
O=C(NCc1cc(C(F)(F)F)cc(C(F)(F)F)c1)C1CC(c2cccc(F)c2)=NO1 (stereo not drawn)	-2.8% (inactive)
COc1ccccc1-n1c(-c2cc(-c3ccco3)[nH]n2)n[nH]c1=S	57.8% (active)
Cc1ccc(S(=O)(=O)NCC(=O)NNC(=O)c2ccc(Br)cc2)cc1C	28.4% (inactive)
O=c1[nH]c(=S)[nH]c2[nH]c(=S)[nH]c12	73.3% (active)
O=C(CCCN=C1NS(=O)(=O)c2ccccc21)OCC(=O)c1ccc(F)c(F)c1	-12.2% (inactive)
Cc1cc(C)c(C)c(S(=O)(=O)N[C@@H](C)C(=O)OC(C)C(=O)NC(N)=O)c1C (stereo partly drawn)	-4.2% (inactive)
CCn1c(CSc2nncn2-c2ccc(OC)cc2)nc2cc(S(=O)(=O)N(C)C)ccc21	6.6% (inactive)
Cc1cccc(N)c1SC1CCCCC1O (stereo not drawn)	2.7% (inactive)
CCOc1ccc(NC(=O)COC(=O)C2CCC(=O)N2)c([N+](=O)[O-])c1 (stereo not drawn)	1% (inactive)
Cc1ccc(C(=O)N/N=C/c2sc(=O)n(Cc3cccc(C(=O)O)c3)c2Cl)cc1	11.7% (inactive)
COc1cc(CN2CCNC(=O)C2CC(=O)NCCc2ncccc2C)cc(OC)c1 (stereo not drawn)	5.5% (inactive)
CCN(c1ccccc1)S(=O)(=O)c1ccc2[nH]c(=O)[nH]c2c1	52.1% (active)
CC(=O)c1c(C)[nH]c(C(=O)NCc2ccc(C)cc2)c1C	-23.4% (inactive)
O=S(=O)(NCc1ccc2c(c1)OCO2)c1cccc2nsnc12	-5.4% (inactive)
O=S(=O)(c1ccc(NC(=S)NN=C(C2CC2)C2CC2)cc1)N1CCOCC1	37.7% (inactive)
COc1ccc(CNC(=O)C2CC(c3ccc(C(F)(F)F)cc3)=NO2)cc1 (stereo not drawn)	41.4% (active)
NC(=O)c1ccc(Nc2ccc3c(c2)CCC3)c([N+](=O)[O-])c1	11.2% (inactive)
CC(C)Oc1ccc(CN2CCC(n3nccc3NC(=O)c3cccnc3)CC2)cc1	-5.5% (inactive)
O=C(CNS(=O)(=O)c1ccc2c(c1)OCCCO2)N1CCN(c2ccc(F)cc2)CC1	-6.2% (inactive)
Cc1nc2sccn2c(=O)c1S(=O)(=O)NCCc1ccccc1	-1.1% (inactive)
COc1cc(C2CC(=O)c3cnc(NC(C)=O)nc3C2)cc(OC)c1OC (stereo not drawn)	6.1% (inactive)

Source: PubChem BioAssay AID2806 (Sanford-Burnham Center for Chemical Genomics, 2010)
